Bioassay records from PubChem.
Hits are enriched below; roughly 7.9% of the tested compounds scored in any of these assays.
MCF10A rereplic: A quantitative high throughput screen for small molecules that induce DNA re-replication in MCF 10a normal breast cells; MCF 10A DNA re-replication, Hoechst nuclear intensity, 48 h; Potency, µM (highest dose often 46.1 µM), inactives show top-dose activity, positive = re-replication, actives largely listed as activators; 350,000 tested, 2.9% active; also: % of control where 0% means no effect; nearly all actives have a fitted effect of over 50% in size
HT1080NT lethal: qHTS for induction of synthetic lethality in tumor cells producing 2HG: qHTS for the HT-1080-NT fibrosarcoma cell line; 360,000 tested, 1.6% active; Potency, µM (top dose mostly 46.1 µM), for the others: at the top dose activity, negative = less viability, actives largely listed as cytotoxic; AID 686970, 2013; HT-1080-NT fibrosarcoma viability, CellTiter-Glo ATP luminescence, 48 h;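 also: NT is the 2HG producing partner of a matched IDH1 knockdown line; 0% = DMSO-treated cells and -100% = media-only wells without cells; nearly all actives have a fitted effect of over 55% in size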
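Read-out is CellTiter-Glo luminescence after 10 minutes at room temperature, following 48 hours' compound treatment of HT-1080-NT cells (750 cells/well, RPMI, 5% FBS, 37 degrees C).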
SW480 rereplic: A quantitative high throughput screen for small molecules that induce DNA re-replication in SW480 colon adenocarcinoma cells; SW480 DNA re-replication, Hoechst DNA content imaging, 48 h; Potency, µM (doses to about 46.1 µM), without a hit: at the highest dose re-replication activation, usual class: activators; 340,000 tested, 1.8% active; AID 624297, 2012; also: % of control where 0% means no effect; nearly all actives have a fitted effect of over 55% in size
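Quantitative HTS format with DMSO vehicle controls; 48 hr drug incubation at 37 C, then 40 min Hoechst staining and scanning imager measurement at 405 nm excitation.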
KB-3-1 cytotox: qHTS assay for MDR1-selective chemotherapeutics: Primary screen using the parental adenocarcinoma cell KB-3-1. 400,000 tested, 1.4% active. AID 1347075, 2019. KB-3-1 viability, CellTiter-Glo ATP luminescence, 72 h. Potency, µM (highest dose often 46.1 µM), most hits filed as cytotoxic; also: % is scaled to controls: 0 for no effect and ±100 for the full control effect; nearly all actives have a fitted effect of over 60% in size
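Parental KB-3-1 viability, qHTS format: 72 h compound exposure, 37 °C; CellTiter-Glo; media-only wells and DMSO plates as controls; concentration-effect fits on corrected data.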
KB-V1 cytotox: qHTS assay for MDR1-selective chemotherapeutics: Primary screen using the drug-selected MDR subline cells KB-V1; KB-V1 MDR cells viability, CellTiter-Glo, 72 h; Potency, µM (series often up to 46.1 µM), usual class: cytotoxic; 400,000 tested, 3.4% active; AID 1347076, 2019; also: % is scaled to controls: 0 for no effect and ±100 for the full control effect; nearly all actives have a fitted effect of over 60% in size
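qHTS viability screen in drug-selected KB-V1 MDR cells: 72 h compound treatment at 37 degrees C, ATP luminescence end point.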
HT1080 IDH1KD tx: qHTS for induction of synthetic lethality in tumor cells producing 2HG: qHTS for the HT-1080-IDH1KD cell line | HT-1080 IDH1 knockdown viability, ATP luminescence, 48 h | Potency, µM (highest dose often 46.1 µM), for the others: at the highest dose activity, negative = toxicity, actives largely listed as cytotoxic | 360,000 tested, 2% active | AID 686971, 2013;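 also: 0% = DMSO wells and -100% = cell-free medium wells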
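% activity derives from luminescence (CellTiter-Glo), normalised to DMSO and no-cell wells. HT-1080-IDH1KD cells, 750/well, had 48 h compound exposure at 37 °C.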
Numbers without * were called inactive; i = inactive; ? = inconclusive; nt = no result shown; [ ] = dose if it differs, or a comment. Calls follow the shape of the dose curve; as a rule, active = well fitted curve in the direction sought with a large enough effect; inconclusive = small, poorly fitted or top-dose-only effect, or another doubt; inactive = no such curve, though single readings can be large; an effect the other way counts as inactive or inconclusive. Potency is read from the fitted curve at half-maximal effect.

SMILES	MCF10A rereplic	HT1080NT lethal	SW480 rereplic	KB-3-1 cytotox	KB-V1 cytotox	HT1080 IDH1KD tx
CCCn1nnc(NC(=O)/C=C/c2ccco2)n1	30%	20%	21µM*	i	i	17%
COc1ccc(C(O)P(=O)(OCC(C)C)OCC(C)C)c(OC)c1 (configuration not stated)	-2%	13%	-3%	i	16µM*	11%
CCN1CCN(C(c2ccc(F)cc2)c2nnnn2Cc2cccs2)CC1 (configuration not stated)	23µM*	?	?	i	i	2%
CCc1cc2c(NCc3ccco3)ncnc2s1	2%	-14%	6%	12µM*	21µM*	-19%
O=C(NCc1cccnc1)C1c2ccccc2C(=O)N1C1CCCCCC1 (configuration not stated)	1%	12%	-5%	i	18µM*	4%
CC(C)CC(=O)Nc1nc(-c2ccc(S(=O)(=O)N3CCOCC3)cc2)cs1	?	?	-24%	i	?	-13%
CN(C(=S)NC(=O)c1ccccc1Br)C1CCCCC1	-1%	1.6µM*	5.8µM*	i	?	2.2µM*
COc1ccc(NC(=O)C(Cl)=C(Cl)Cl)cn1	21µM*	16µM*	?	?	?	23µM*
CCN(CC)C(=O)CSc1nnc(-c2cc3ccccc3cc2O)n1CC	-1%	-23%	-1%	3.3µM*	2.9µM*	-20%
O=c1c2ccccc2nc(/C=C/c2cccnc2)n1CCc1ccccc1	29µM*	?	-21%	i	?	?
COc1cccc(NC(=O)N(CCCN2CCOCC2)C(C)c2cc3cccc(OC)c3o2)c1 (configuration not stated)	1%	-6%	1%	i	i	-2%
CC(C)NC(=O)C1(C)CSCC(=O)N1C1CCN(Cc2ccccc2)CC1 (configuration not stated)	nt	14%	nt	i	i	4%
COc1cc2nc(Cl)nc(NC3CCN(C)CC3)c2cc1OC	nt	3%	nt	nt	nt	13%
Cc1cccc(/C=C/c2onc(C)c2S(=O)(=O)N2CCC(C(=O)N3CCCCCC3)CC2)c1	4%	-7%	?	i	i	-3%
COc1cc(OC)c(C(=O)OCC(=O)NC2CCCCCCC2)cc1OC	2%	4%	-4%	?	8.2µM*	7%
CCc1nc2ccccc2c(=O)n1NCCc1ccccc1	?	26%	0%	i	i	17%
COc1ccccc1C(=O)NC1(C(F)(F)F)C(=O)NC(C)=C1C#N (configuration not stated)	nt	nt	nt	i	i	nt
COc1ccc(SCc2cc(=O)c3cc(Cl)ccc3[nH]2)cc1	nt	nt	nt	i	i	nt
Cc1cc(/C=N/n2cnnc2)c(C)n1-c1ccc(OCc2ccc(Cl)cc2)cc1	?	-18%	2%	8.2µM*	3.7µM*	?
CCC(=O)N1N=C(c2ccccc2)CC1c1ccc([N+](=O)[O-])cc1 (configuration not stated)	12%	-1%	?	i	15µM*	1%
O=C(Nc1ccncc1)Nc1cccc(Cl)c1Cl	2%	-24%	-4%	i	i	-21%
Cc1ccc(C)c(NC(=O)C(Sc2nc3ccc(C)cc3[nH]2)c2ccccc2)c1 (configuration not stated)	21µM*	?	?	i	i	?
CCOc1ccc(NC(=O)c2nnn(-c3ccc(F)c(Cl)c3)c2C)cc1	nt	nt	nt	i	i	nt
COCCN1C=C(C(=O)OC)C(c2ccc(OC)c(OC)c2)C(C(=O)OC)=C1	-4%	9%	1%	i	i	11%
CCN1/C(=C\C=C2\C(=O)N(c3ccccc3)C(=S)N2C)Sc2ccccc21	-3%	-3%	3%	i	i	19%
SMILES	MCF10A rereplic	HT1080NT lethal	SW480 rereplic	KB-3-1 cytotox	KB-V1 cytotox	HT1080 IDH1KD tx
COc1ccc(F)cc1S(=O)(=O)NCCc1c(C)[nH]c2c(Cl)cccc12	nt	nt	nt	i	i	nt
O=C(NCc1ccccc1F)C1CCCN(C(=O)NC2CCCCC2)C1 (configuration not stated)	12%	-11%	-2%	i	21µM*	3%
CCOc1ccc(/C=C/C2=Cc3c(sc(NC(=O)CSc4n[nH]c(N)n4)c3C#N)C(C)(C)C2)cc1	6.5µM*	?	16µM*	16µM*	?	?
CCOC(=O)c1sc2nccc(N(C)C)c2c1N=CNOCc1ccccc1	21µM*	-29%	?	?	9.2µM*	-24%
CNc1nc(Cl)nc2ncn(C)c12	1%	0%	0%	i	i	-2%
CSc1ccccc1NC(=O)c1cc(-c2cccnc2)nc2ccc(Br)cc12	16µM*	-4%	3%	?	?	2%
Cc1cc(C)c[n+](C(C)C(=O)c2ccc(-c3ccccc3)cc2)c1 (configuration not stated)	4%	-19%	4%	5.8µM*	i	?
Cc1cc(-c2nc(C)c(-c3nnc(SCC(=O)Nc4cc(Cl)cc(Cl)c4)n3C)s2)no1	11%	?	-4%	i	i	4%
COc1ccccc1C(=O)Nc1ccc(C(=O)OCc2cc(=O)n3ccsc3n2)cc1	nt	nt	nt	i	i	nt
COC(=O)C1CC23C=CCN4CCC5(c6ccccc6NC15C2C)C43 (configuration not stated)	?	0.58µM*	0.92µM*	1µM*	?	0.73µM*
OCCNCc1cc(Br)ccc1OCc1ccc(Cl)cc1Cl	?	23µM*	?	?	15µM*	?
Cc1ccccc1OCC(=O)NNC(=O)Nc1ccc(Cl)cc1	3.7µM*	6.5µM*	?	4.1µM*	5.2µM*	4.6µM*
COC(=O)C1=CNC=C(C(=O)OC)C1c1ccccc1Cl	?	10%	?	i	i	3%
COc1ccc(NC(=O)C2Cc3c(-c4ccc(NC(C)=O)cc4)ccnc3O2)cc1 (configuration not stated)	nt	-13%	nt	i	i	-22%
COc1ccc(NC(=O)CSc2nnc3c(n2)[nH]c2ccc(S(=O)(=O)N(C)C)cc23)c(OC)c1	nt	6%	nt	nt	nt	0%
